aSyn 5UTR act – Activators working through SNCA 5'UTR binding (MLPCN); alpha-synuclein 5'UTR reporter, activators screen; activity score, % (tested at 7.5 µM), hits read low; actives 7.1% (n = 300,000); in the data active = activity score below about -60%
* marks the source's active call; other numbers are inactive results. These entries were drawn from the full list.

SMILES | aSyn 5UTR act
O=C(/C=C/c1ccc(OC(F)F)cc1)Nc1cccc(S(=O)(=O)NC2=NCCCCC2)c1 | -72*
CCCNC(=O)c1ccc2c(=O)c(O)c(-c3ccc(C)cc3)[nH]c2c1 | 69
CCOc1ccc(C(=O)N2CCn3c2nc2ccccc23)cc1 | -69*
CC(C)(C)C(=O)Nc1nc2cc3c(cc2s1)OCO3 | -144*
CN(C)CCCNc1oc(/C=C/c2ccccc2)nc1C#N | -88*
O=C(Nc1ccc2ccccc2n1)c1ccccc1Br | -146*
CS(=O)(=O)c1ccc2nc(NC(=O)c3ccccc3Cl)sc2c1 | -109*
O=C(/C=C1\NCC2c3ccccc3CCN2C1=O)c1ccccc1 (centres undefined) | -156*
CCOc1ccc(Nc2ccc([N+](=O)[O-])c3nonc23)cc1 | -123*
COc1ccc(NC(=O)C2C(=O)N(CCO)C3(C)CC2c2ccccc2O3)cc1 (centres undefined) | -103*
O=C(Nc1ccc(Cl)cc1)Nc1ccccc1Sc1ncc([N+](=O)[O-])s1 | -90*
C/C(=N/OCc1ccc(Br)cc1)c1ccccn1 | -123*
Cc1ccc(C(=O)NCCCc2ccccc2)c(C)c1 | -129*
COc1ccc(-c2nc(-c3ccccn3)no2)cc1 | 107
CCOC(=S)NC(=O)c1sc2ccccc2c1Cl | -84*
O=C(NC(=O)c1ccc(F)cc1F)Nc1ccc(Cl)cc1 | -159*
CC(C)c1ccc(N2C(=O)[C@@H]3Cc4ccccc4CN3C2=O)cc1 | -118*
N/C(=N\OC(=O)c1ccc(Br)cc1)c1ccncc1 | -110*
CCCCN(CC)C(=O)c1cc2cc3ccc(OC)cc3nc2o1 | -111*
O=C(CSc1nnc(-c2ccccc2Br)o1)N1CCOCC1 | -111*
CCOc1ccc2c(c1)C(C)=CC(C)(C)N2S(=O)(=O)c1ccc(NC(C)=O)cc1 | 70
CC(=O)Nc1ccc(Nc2nc(-c3c(C)nc4ccccn34)cs2)cc1 | 87
CCN(CC)C(=O)Cn1cc(S(=O)(=O)CC(=O)Nc2ccc3c(c2)OCCO3)c2ccccc21 | -82*
Nc1c(-c2ccc(Cl)cc2)cnc2c(-c3ccccc3)cnn12 | -205*
Clc1ccc(OCc2nc(-c3ccncc3)no2)c(Cl)c1 | -132*
SMILES | aSyn 5UTR act
Cc1ccc(NC(=O)C2OCCc3ccccc32)cc1 (centres undefined) | -133*
[O-][n+]1ccccc1SC/C=C/c1ccccc1 | -65*
CNc1oc(/C=C/c2ccccc2)nc1C#N | -275*
COc1ccc(Nc2nc(N)c3ccccc3n2)c(OC)c1 | -198*
CCOC(=O)c1ccc(N/C=C2\CCCCC2=O)cc1 | -127*
CCOc1ccc(-c2cn(-c3ccc(OC)cc3)c(SC)n2)cc1 | -147*
O=C(Nc1ccccc1)c1cnc2n(c1=O)CCS2 | -100*
Cc1ccc(C(=O)Nc2nc3ccccc3[nH]2)cc1 | 68
CCn1cc(Br)c(C(=O)Nc2cccc(Cl)c2)n1 | -93*
Fc1ccc(Cn2ccc(-c3cnc(-c4ccccc4)s3)n2)cc1 | -140*
Cc1ccc(NC(=O)c2ccc(OC(=O)C(C)Oc3ccc(Cl)cc3C)cc2)cc1 (centres undefined) | -128*
O=C(NCC1CCCO1)c1cc(-c2ccccc2)on1 (centres undefined) | -362*
Nn1c(CSc2ccccn2)nc2ccccc2c1=O | -123*
O=C(/C=C/c1cccs1)c1ccc(NC(=O)c2cccc(Br)c2)cc1 | -85*
COc1ccc(C(=O)N/N=C/C(=O)c2ccccc2)cc1 | -133*
CCC(C)NC(=O)c1cc(Sc2nnc(C)s2)nc2ccccc12 (centres undefined) | -67*
O=C(Nc1ccc2c(c1)CCC2)c1c(F)cccc1Cl | -159*
CCOc1ccc2cc(C(=O)NCc3ccccc3)c(=N)oc2c1 | -102*
CN=C(Nc1ccc(Cl)cc1)c1ccc(C(F)(F)F)cc1 | -92*
COc1ccc(S(=O)(=O)n2ccc(-c3cnc(-c4ccccc4)s3)n2)cc1 | -140*
CCCOc1ccccc1/C=C(\C#N)C(=O)Nc1cccnc1 | -85*
CC1CCN(CCNC(=O)c2ccc3c(=O)n(Cc4ccc(Cl)cc4)c(=S)[nH]c3c2)CC1 | 98
CC(C)OC(=O)c1cc2ccccc2[nH]1 | -84*
COc1ccc(-c2csc(NC(=O)C3CCCO3)n2)cc1 (centres undefined) | -102*
O=C(c1ccc([N+](=O)[O-])o1)N1CCN(c2nc3ccc(F)cc3s2)CC1 | -108*
SMILES | aSyn 5UTR act
Cc1sc(NC(=O)c2ccccc2)c(C#N)c1-c1ccccc1 | -141*
O=c1c(Cl)c(Cl)cnn1Cc1nnc(-c2ccccc2Br)o1 | -66*
c1ccc(-c2ncc3c(ccc4ccccc43)n2)cc1 | 68
Cc1ccc2oc(-c3ccc(NC(=O)c4cccnc4)cc3)nc2c1 | -162*
N/C(=N\OC(=O)c1ccccc1Cl)c1ccncc1 | -107*
O=c1c2ccccc2oc2cc(C#CC3(O)CCCCC3)ccc12 | 77
CCCc1ccc(-c2cc(C(=O)NC3=NCCS3)c3ccccc3n2)cc1 | -191*
O=C(NNC(=S)Nc1ccc(Cl)c(Cl)c1)c1ccccn1 | 68
FC(F)(F)c1cc(-c2ccccn2)nc2cc(-c3ccccc3)nn12 | -78*
COc1ccc(C(=O)CNc2ccccc2CO)cc1 | -70*
O=C(Nc1c2c(nn1-c1ccc(F)cc1)CS(=O)(=O)C2)C1CCCC1 | -62*
COc1ccc(NC(=O)CCOc2ccccc2)cc1 | -126*
Cc1noc(C(=O)Nc2ccc(F)c(Cl)c2)c1Cl | -70*
O=c1[nH]c(-c2ccc(O)cc2)nc2scc(-c3cccs3)c12 | -138*
N#CCC(=O)N/N=C/c1cn(Cc2ccc(Cl)c(Cl)c2)c2ccccc12 | 61
Brc1ccc(/C=C/C=N/Nc2nc3ccccc3s2)cc1 | -73*
CC1Cc2ccccc2N1C(=O)Cc1cccs1 (centres undefined) | 38
O=c1oc2cc(OCc3ccc(F)cc3F)ccc2cc1-c1ccccn1 | -101*
Cc1ccc(NC(=O)C2COc3ccccc3O2)c(C)c1 (centres undefined) | -110*
Cc1ccc2nc(N3C(=O)C(O)=C(C(=O)c4cc5ccccc5o4)C3c3cccs3)sc2c1 (centres undefined) | -85*
CCOC(=O)c1oc2cccc(O)c2c1C | -81*
COc1ccccc1C(=O)COC(=O)c1ccccc1O | -104*
COc1ccc(NC(=O)c2c(NC(=O)CCC(=O)O)sc(-c3ccccc3)c2C)cc1 | -76*
OC1CCC(NC(=S)Nc2ccc(SC(F)F)cc2)CC1 (centres undefined) | -126*
CCc1ccn2cc(-c3cc(-c4ccccc4)no3)nc2c1 | 94
SMILES | aSyn 5UTR act
COC(=O)[C@@H]1CCCN1C(=O)CCc1nnc(CCC2CCCCC2)o1 | -116*
COc1ccc2oc(=O)c(C(=O)N3CCN(c4ccccc4)CC3)cc2c1 | -68*
O=[N+]([O-])c1[nH]cnc1/C=C/c1ccccc1 | -65*
N#C/C(=N/Nc1ccc(OC(F)(F)F)cc1)C(N)=S | -71*
Cc1ccc(C(=O)NCCCc2ccccc2)c(Cl)c1 | -100*
CN(C)/C=C(\C#N)C(=O)Nc1ccccc1 | -73*
Cc1cc(=O)oc2cc(NC(=O)C3CCCC3)ccc12 | -85*
NC(=O)c1oc2ccccc2c1NC(=O)c1nc2ccccc2s1 | -121*
CC1(c2ccc(NC(=O)c3ccccc3F)cc2)CC1(Cl)Cl (centres undefined) | -195*
Cc1ccc(N=Cc2c(O)[nH]c3ccccc23)c([N+](=O)[O-])c1 | -169*
CCN(CC)C(=O)c1cc2c(=O)n3ccccc3nc2s1 | -125*
